Screens: PubChem, National Center for Advancing Translational Sciences (NCATS)
Rows were chosen to be rich in hits. Some 19% of all compounds tested hit in one or more screens of this group.
DT40 TDP1 CPT: DT40-hTDP1 cell growth loss with CPT. chicken DT40 Tdp1-/-;hTDP1 cells + 20 nM CPT, ATP luminescence, 48 h. Potency, µM (doses to about 46.2 µM), for the others: at the highest dose activity change, negative = growth inhibition, actives largely listed as inhibitors. actives 12% (n = 420,000); note: potency is the fitted concentration of half-maximal effect; nearly all actives have a fitted effect of over 55% in size
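Chicken DT40 Tdp1-/- cells complemented with human TDP1, 400 cells/well, exposed to compounds plus 20 nM camptothecin for at least 48 h at 37 C; viability read as ATP content by CellTiter-Glo luminescence.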
TDP1 cell noCPT: qHTS for Inhibitors of human tyrosyl-DNA phosphodiesterase 1 (TDP1): qHTS in cells in absence of CPT; DT40 Tdp1-/- hTDP1 cells, no CPT, ATP luminescence, 48 h; Potency, µM (series often up to 46.2 µM), for inactives: top-dose activity change, negative = growth inhibition, usual class: inhibitors; actives 15% (n = 420,000); note: potency is the fitted concentration of half-maximal effect; nearly all actives have a fitted effect of over 55% in size
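Cells were dispensed at 400 per well, compounds added by pin tool, plates incubated ≥48 hr at 37 °C, then CellTiter-Glo added for 30 min at room temperature before luminescence reading. Line: DT40 Tdp1-/- complemented with hTDP1; camptothecin omitted.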
HT1080-NT tox: kills 2HG-producing HT-1080-NT fibrosarcoma cells; HT-1080-NT fibrosarcoma viability, CellTiter-Glo ATP luminescence, 48 h; Potency, µM (top dose mostly 46.1 µM), for the others: top-dose activity, negative = less viability, most hits filed as cytotoxic; actives 1.6% (n = 360,000);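 note: NT is the 2HG producing partner of a matched IDH1 knockdown line; potency is the fitted concentration of half-maximal effect; 0% = DMSO-treated cells and -100% = media-only wells without cells; nearly all actives have a fitted effect of over 55% in size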
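Compounds were tested in concentration-response format on HT-1080-NT cells for 48 hours at 37 degrees C. Cell viability came from CellTiter-Glo luminescence; curves were classified by r2, response magnitude and activity.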
HT1080 IDH1KD tx: HT-1080 IDH1 knockdown cell toxicity (counter line) | actives 2% (n = 360,000) | HT-1080 IDH1 knockdown viability, ATP luminescence, 48 h | Potency, µM (titrated, usually from 46.1 µM), for inactives: top-dose activity, negative = toxicity, most hits filed as cytotoxic;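 note: potency is the fitted concentration of half-maximal effect; 0% = DMSO wells and -100% = cell-free medium wells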
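% activity derives from luminescence (CellTiter-Glo), normalised to DMSO and no-cell wells. HT-1080-IDH1KD cells, 750/well, had 48 h compound exposure at 37 °C.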
IL1B secr inh: inhibitors of inflammasome signaling (IL-1 beta secretion) | THP-1 LPS/ATP IL-1B secretion, AlphaLISA, 16 h; active compounds read low | activity change, % at 57.5 µM | actives 4.7% (n = 360,000); in the data active = activity change below about -50%; inconclusive = mostly about -30% to -49%
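THP-1 cells pretreated 1 hr with compounds (up to 57.5 uM final), then stimulated with LPS (250 ng/mL final) plus ATP (1.25 mM final); secreted IL-1B measured by AlphaLISA after 16 hr, decreased signal indicating inhibition.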
Numbers without * were called inactive; ? = inconclusive; / = no result given; [ ] = dose if it differs, or a comment. Unless noted, calls come from the whole dose curve; as a rule, active = well fitted curve in the direction sought with a large enough effect; inconclusive = small, poorly fitted or top-dose-only effect, or another doubt; inactive = no such curve, though single readings can be large; an effect the other way counts as inactive or inconclusive. Unless noted, % is set by controls: 0 for no effect and ±100 for the full control effect.

SMILES	DT40 TDP1 CPT	TDP1 cell noCPT	HT1080-NT tox	HT1080 IDH1KD tx	IL1B secr inh
Cc1ccc(C2=Nc3ccccc3N=C(C(Cl)Cl)C2)cc1	18µM*	16µM*	-27%	?	-26
COc1ccc(-c2cc3nc(CCl)[nH]c(=O)c3s2)cc1	4.6µM*	4.1µM*	16µM*	16µM*	-6
O=C(Nc1ccc2c(c1)S(=O)(=O)N=C1CCCCCN12)c1ccccc1Cl	-5%	-27%	-1%	-4%	-22
COCCn1c(=O)c(C)nc2cnc(Oc3ccccc3)nc21	10%	-2%	/	/	/
COc1ccc(OC)c(NC(=O)COC(=O)CCS(=O)(=O)c2ccc(Cl)cc2)c1	?	-8%	-4%	?	15
Cc1ccccc1NC(=O)c1ccc([N+](=O)[O-])o1	?	12µM*	-25%	26µM*	?
O=C(CSc1nc(N2CCOCC2)nc(N2CCOCC2)n1)Nc1ccc(Cl)cc1Cl	?	?	3%	1%	-1
CN(C)CCCN(C(=O)CCOc1ccccc1)c1nc2c(F)cccc2s1	5.8µM*	4.6µM*	15µM*	7.3µM*	-60*
N/C(=N\c1nc2ccccc2o1)NC(=O)c1ccccc1	?	?	-4%	-25%	45
COc1cc2nc(Cl)nc(NC(C)C)c2cc1OC	14µM*	16µM*	-18%	-10%	/
Cc1noc(C)c1C(=O)OC(C)C(=O)c1c[nH]c2ccccc12 (configuration not stated)	?	?	2%	7%	5
CCc1cc(CNC(=O)c2cccc(OC3CCN(S(C)(=O)=O)CC3)c2)on1	?	?	16µM*	-13%	-1
Cc1cccc(-n2nnnc2S(C)(=O)=O)c1	1.2µM*	0.73µM*	/	/	/
CCn1c2ccccc2c2cc(N)ccc21	26µM*	?	?	?	-12
CN1CCCN(c2ncnc3scc(-c4ccc(F)cc4)c23)CC1	-21%	?	3%	-1%	-7
CCN(CC)S(=O)(=O)c1ccc(SCC(=O)c2c(N)n(C3CC3)c(=O)[nH]c2=O)nc1	?	21µM*	-13%	-18%	35
O=C(CNC(=S)NC(=O)c1ccc(Br)o1)c1ccccc1	16µM*	?	-1%	-1%	0
O=C1COc2ccc(-c3cc(-c4ccc(Cl)cc4)c4c(n3)-c3ccccc3OC4)cc2N1	1µM*	2.3µM*	/	/	/
CN1CCN(CCOc2ccc(-c3ccccc3)cc2)CC1	?	?	-14%	-9%	-59*
COC(=O)[C@@]12C[C@@H](CC(=O)NCC34CC5CC(CC(C5)C3)C4)C(=O)N(Cc3cccc4ccccc34)C1=CCC(C)(C)C2	?	?	-22%	-12%	-21
COc1cc(C2CC(=O)c3cnc(N4CCN(Cc5ccccc5)CC4)nc3C2)cc(OC)c1OC (configuration not stated)	7.3µM*	7.3µM*	-11%	-3%	12
CS(=O)(=O)N(CC(=O)N1CCN(Cc2ccccc2)CC1)c1cccc(Cl)c1	?	-19%	2%	-7%	2
CC(C)c1nnc(NC(=O)c2nc(SCc3ccc(F)cc3)ncc2Cl)s1	-20%	-3%	/	/	/
COc1ccc(C2=NO[C@@](CC(=O)O)(C(=O)Nc3ccc4c(c3)OCCO4)C2)cc1	4%	32%	6%	3%	14
c1ccc2c(c1)[nH]c1c(N3CCN(C4CCCCC4)CC3)ncnc12	?	15µM*	?	-22%	7
SMILES	DT40 TDP1 CPT	TDP1 cell noCPT	HT1080-NT tox	HT1080 IDH1KD tx	IL1B secr inh
CN(C(=O)CN1C(=O)c2cc(Cl)c(Cl)cc2C1=O)C1CCS(=O)(=O)C1 (configuration not stated)	-4%	-1%	0%	-6%	0
COc1ccc(-c2noc(N3CCC(C(=O)Nc4ccccc4F)CC3)n2)cc1	-16%	-4%	3%	14%	21
COc1ccc(C2CC(c3cccs3)=NN2C(=O)CSc2nc(=O)n3cc(C)ccc3n2)cc1 (configuration not stated)	-8%	-19%	0%	-12%	-16
CC(C)C[C@H]1CN([C@@H](Cc2ccc(O)cc2)CN2CCC[C@@H]2CN2C(=S)NC[C@@H]2Cc2ccccc2)C(=S)N1CC1CCCCC1	16µM*	16µM*	-24%	-18%	-22
CCOC(=O)c1c(-c2ccc(C)cc2)csc1NC(=O)CCSc1nnc2ccccn12	23µM*	23µM*	-4%	-3%	22
COC(=O)c1cccc(NS(=O)(=O)c2ccc(OC)c(C(=O)N3CCOCC3)c2)c1C	-1%	-2%	3%	6%	-4
COc1ccccc1N1CCN(C(=O)c2cc3c(=O)n(Cc4cccnc4)ccc3nc2C)CC1	-1%	-6%	/	/	/
COc1ccc(NC(=O)Cc2ccc(C)cc2)c([N+](=O)[O-])c1	-25%	?	14%	15%	0
CCCOc1ccc(C(=O)NC(=S)Nc2nc3ccccc3s2)cc1	6%	-13%	3%	25%	34
Cc1nnc(SCC(=O)NC(=O)NCCC(C)C)s1	1%	-6%	18%	11%	-9
Cc1ccc(SCCC(=O)N2CCCC2)cc1	-3%	-11%	2%	7%[9.24 µM]	-17
O=C(NCc1ccccc1)c1onc(CSc2ccccc2)c1C(=O)NCc1ccccc1	16µM*	?	2%	5%	-16
CCOc1ccc(NC(=O)N(Cc2c[nH]c3ccccc23)C2CCCCC2)cc1	8.2µM*	18µM*	/	/	/
CCOc1ccc(C(=O)NC2CCN(S(=O)(=O)c3ccccc3)CC2)cc1	-22%	?	-7%	13%	-11
O=C(c1nc2ccccn2c1CN1CCC(Cc2ccccc2)CC1)N1CCCC1	?	23µM*	-4%	3%	-6
O=c1cc(-c2ccccc2Cl)oc2c(Br)ccc(O)c12	?	?	-11%	9%	15
CC(=O)Nc1ccc(NC(=S)NC(=O)c2ccc([N+](=O)[O-])cc2)cc1	-9%	-6%	-1%	-5%	8
Cc1ccc(-c2nn3c(-c4ccccc4)nnc3c3ccccc23)cc1	8%	-18%	/	/	/
Cc1ccc(S(=O)(=O)/N=C(/Nc2ccc3[nH]c(=O)[nH]c3c2)c2ccc(F)cc2)cc1	-4%	0%	-1%	-14%	-11
CCCc1ccc(C(O)c2ncc(-c3cccc(C)c3)[nH]2)cc1 (configuration not stated)	?	?	?	?	-16
O=C(CN(Cc1ccco1)Cc1cccs1)N1CCN(S(=O)(=O)c2cccc(F)c2)CC1	23µM*	18µM*	-1%	-17%	-24
CCCCc1cc(=O)oc2cc(OCc3nn[nH]n3)ccc12	1%	2%	5%	0%	-8
O=C(CNC(=O)c1ccccc1Br)N/N=C\c1cc([N+](=O)[O-])cc(Br)c1O	16%	8%	-17%	-8%	-5
